# Records with an inconclusive call do not appear. Active and inactive are the calls of the source.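 How the source made its calls, unless noted: active means efflux inhibition above 0.42, the validation set average plus 4 SD; inconclusive means no clear call, values can overlap the other calls; inactive means the rest.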
# How the values were obtained:
# [1] = yeast TOR pathway RPL19A-GFP modulators, primary screen, cell-based, S. cerevisiae, multiplex flow cytometry (AID 1862; in the data active means percent of DMSO control GFP below about 86%;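 further: lower values mimic rapamycin by blocking the RPL19A rise seen in DMSO cells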); settings: S. cerevisiae RPL19A-GFP strain, flow cytometry fluorescence, 3 h; at 10 µM; stronger effect = lower value
# [2] = modulators of MEP2-GFP levels in yeast, primary screen, S. cerevisiae, multiplex flow cytometry (AID 1867;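 active means GFP response, as percent of the DMSO control, above the screen-wide mean plus 3 SD, about 139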;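 further: median GFP channel fluorescence of barcode-gated MEP2-GFP cells measured by flow cytometry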); settings: S. cerevisiae MEP2-GFP strain, 3 h, at 10 µM, stronger effect = higher value, 100% means same as DMSO wells
# [3] = modulators of CIT2-GFP expression in yeast, primary screen, S. cerevisiae, GFP fusion, multiplex flow cytometry (AID 1870;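 active means percent response above a set limit, the screen-wide mean plus 3 SD, cut at about 130% in these data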;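 further: barcoded CIT2-GFP strain pooled with four other GFP strains with rapamycin as positive control; median GFP fluorescence per well over plate mean of DMSO wells so 100% = DMSO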); settings: 3 h, at 10 µM, stronger effect = higher value
# [4] = modulators of LAP4-GFP expression in yeast, primary screen, S. cerevisiae, multiplex flow cytometry (AID 1873;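 active means GFP signal, as percent of the solvent control, above the screen mean plus 3 SD, about 149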); settings: 3 h, at 10 µM, stronger effect = higher value
# [5] = modulators of AGP1-GFP expression in yeast TOR pathway, primary screen, cell-based, multiplex flow cytometry, S. cerevisiae (AID 1887;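 active means GFP signal above the screen-wide mean plus 3 SD, that is over about 124.5% of the solvent control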;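 further: AGP1-GFP fusion strain of S. cerevisiae within a five-strain barcoded multiplex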); settings: 3 h, at 10 µM, stronger effect = higher value
# [6] = inhibitors of CD8+ T cell-vesicle binding, pilot screen, LFA-1/ICAM-1 modulator project, MLPCN validation set, flow cytometry (AID 2523;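 active means response below a set limit, under 55% cells CD8-positive and vesicle-bound, and CD8 cells' 90th-percentile brightness under 279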;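 on vesicle binding response: mean PE anti-B7-1 fluorescence of CD8+ cells relative to row control; 100% = QL9-loaded vesicles with DMSO vehicle in the same plate row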); settings: 2C mouse CD8+ T cells, at 7 µM, stronger effect = lower value; double positive events: measured here: CD8+/vesicle+ event percentage
# [7] = target: Integrin beta-1 (Homo sapiens) + Integrin alpha-4 (Homo sapiens) (UniProt P13612+P05556); test: inhibition of HUTS-21 binding to VLA-4, pilot screen, VLA-4 allosteric modulator project, U937 cells, HUTS-21 mAb, flow cytometry, validation set (AID 2674;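 active means inhibition above 50%, about 3 SD of the validation set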;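 further: antibody binding induced by the VLA-4 ligand LDV present at three times its Kd; 0% = LDV ligand with antibody and no compound and 100% = antibody without LDV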); settings: HUTS-21 LIBS mAb binding, at 6.7 µM, stronger effect = higher value, binding induced by LDV ligand
# [8] = superoxide lowering in aged yeast cells, pilot screen, validation compound set (AID 2706;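 active means superoxide response below 65% of plate, a cut near 3 SD across the whole screen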;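 further: yeast exposed to compound for one week at 30 degrees C before staining; 100% = mean of all compound wells on the same plate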); settings: S. cerevisiae aging, superoxide DHE fluorescence; at 10 µM; stronger effect = lower value
# [9] = target: Beta-adrenergic receptor kinase 1 (Homo sapiens) (UniProt P25098); test: GRK2 binders displacing RNA aptamer, biochemical, validation, human GRK2, bead flow cytometry (AID 488806;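 active means aptamer binding inhibition above 30%, about 3 SD of noise from non-fluorescent compounds; inactive means inhibition at or below 30%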); settings: bead-bound GRK2, FAM-aptamer displacement, at 10 µM, stronger effect = higher value
# [10] = target: Beta-2 adrenergic receptor (Homo sapiens) (UniProt P07550); test: beta2AR agonists driving receptor internalization, pilot screen, cell-based, FAP fluorogen, flow cytometry, validation set (AID 504459;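 active means percent response above 42, roughly 3 SD of non-fluorescent test compounds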;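 further: agonist-driven loss of surface beta2AR via internalization measured by FAP dye flow cytometry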); settings: Am2.2-beta2AR cells, FAP surface receptor flow cytometry; at 10 µM; stronger effect = higher value
# [11] = target: AP-2 complex subunit beta (Homo sapiens) (UniProt P63010); test: inhibitors of arrestin peptide binding to AP2, pilot screen, biochemical, validation set, GST-AP2 beads, flow cytometry (AID 504541;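 active means inhibition above 54%, about 3 SD of non-fluorescent compounds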;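 further: AP2 carries R879A mutation and is captured from E. coli lysate; bead-bound FITC arrestin peptide fluorescence measuring arrestin peptide binding to AP2; 0% = DMSO wells and 100% = excess unlabeled arrestin peptide control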); settings: FITC arrestin peptide, at 10 µM, stronger effect = higher value, AP2 beta2 appendage fragment, R879A mutant
# [12] = yeast V-ATPase proton transport modulators, S. cerevisiae, pHLuorin, HTS validation (AID 504600; in the data active means response above about 15%;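 further: plate controls were DMSO for no effect and reference compound for full effect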); settings: S. cerevisiae pHLuorin cytosolic pH, at 10 µM, stronger effect = higher value
# [13] = test system: anti-desmoglein-3 scFv antibody binding to human DSG3; test: inhibitors of anti-DSG3 scFv binding to DSG3, pilot screen, biochemical, validation compound set, bead-based, flow cytometry (AID 588368;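 active means binding below the plate cutoff, the plate median minus 3 SD, with a reading above zero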;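 further: signal is the median channel fluorescence of bead-bound GFP antibody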); settings: Protein G beads, DSG3-Fc, scFv-GFP binding, at 10 µM, stronger effect = lower value
# [14] = inhibitors of fungal efflux pumps CDR1, CDR2, MDR1, pilot screen, validation compound set, multiplex, phenotypic (AID 588506);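 further: Nile Red retained in cells so higher fluorescence means more efflux inhibition; 0 = negative control wells and 1 = enniatin B 25 µM full block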; settings: S. cerevisiae pump-expressing triplex, Nile Red efflux flow cytometry; at 10 µM; stronger effect = higher value; the pumps come from Candida albicans
# [15] = target: ATP-binding cassette sub-family B member 6 (Homo sapiens) (UniProt Q9NP58); test: ABCB6 transporter inhibitors, pilot screen, K562-ABCB6 cells, flow cytometry, validation set (AID 588550;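 active means inhibition above the screen-wide mean plus 3 SD, about 51%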;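 further: 0% = DMSO wells and 100% = benzethonium chloride 70 µM positive control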); settings: K562-ABCB6 porphyrin accumulation, 1 h, at 10 µM, stronger effect = higher value
# [16] = promoters of myeloid differentiation in arrested cells, primary screen, cell-based, GFP/MAC1 double positive, flow cytometry, validation set (AID 588685;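 active means differentiation response of at least 50%, scaled between solvent and reference control, from cells with both markers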;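 further: compound exposure lasts four days before antibody staining and flow analysis; 0% = DMSO wells and 100% = 5 µM fulvestrant positive control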); settings: ER-HoxA9 marrow cells, stronger effect = higher value, normalized: vehicle 0, fulvestrant 100
# Chain of ATP-binding cassette sub-family B member 6 (Homo sapiens) (Q9NP58 whole entry, looked up): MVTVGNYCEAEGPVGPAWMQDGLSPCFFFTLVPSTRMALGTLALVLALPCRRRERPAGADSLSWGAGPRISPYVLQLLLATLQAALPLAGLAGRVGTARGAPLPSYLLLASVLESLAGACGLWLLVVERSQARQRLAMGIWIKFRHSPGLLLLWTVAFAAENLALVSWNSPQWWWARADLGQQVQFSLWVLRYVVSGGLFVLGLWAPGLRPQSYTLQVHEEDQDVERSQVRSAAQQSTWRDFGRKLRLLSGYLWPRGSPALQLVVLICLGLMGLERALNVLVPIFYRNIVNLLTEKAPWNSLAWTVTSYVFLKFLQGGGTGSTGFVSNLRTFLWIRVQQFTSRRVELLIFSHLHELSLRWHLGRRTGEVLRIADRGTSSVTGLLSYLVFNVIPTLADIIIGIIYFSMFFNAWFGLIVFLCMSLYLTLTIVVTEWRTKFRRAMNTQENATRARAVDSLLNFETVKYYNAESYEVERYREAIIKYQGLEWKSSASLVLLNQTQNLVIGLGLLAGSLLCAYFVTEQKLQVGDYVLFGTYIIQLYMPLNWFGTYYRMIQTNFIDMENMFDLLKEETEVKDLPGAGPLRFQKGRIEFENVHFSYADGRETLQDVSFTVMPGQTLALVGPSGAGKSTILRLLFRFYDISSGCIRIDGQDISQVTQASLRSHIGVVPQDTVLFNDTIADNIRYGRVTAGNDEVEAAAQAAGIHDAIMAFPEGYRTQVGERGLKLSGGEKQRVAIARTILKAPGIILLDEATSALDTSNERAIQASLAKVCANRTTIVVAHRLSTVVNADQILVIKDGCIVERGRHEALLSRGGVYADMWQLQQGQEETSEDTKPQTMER
# Chain of Beta-2 adrenergic receptor (Homo sapiens) (P07550 whole entry, looked up): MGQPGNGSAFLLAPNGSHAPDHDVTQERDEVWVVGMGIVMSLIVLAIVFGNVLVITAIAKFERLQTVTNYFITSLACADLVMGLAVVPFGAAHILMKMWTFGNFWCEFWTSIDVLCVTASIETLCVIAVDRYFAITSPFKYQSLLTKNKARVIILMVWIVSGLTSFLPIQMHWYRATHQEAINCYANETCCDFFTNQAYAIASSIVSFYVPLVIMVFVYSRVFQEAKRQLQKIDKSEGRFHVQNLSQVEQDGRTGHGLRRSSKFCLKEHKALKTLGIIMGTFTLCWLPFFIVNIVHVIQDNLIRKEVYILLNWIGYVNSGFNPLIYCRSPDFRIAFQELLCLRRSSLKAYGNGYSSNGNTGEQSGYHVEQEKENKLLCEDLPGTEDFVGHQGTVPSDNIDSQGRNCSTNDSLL
# Chain of Integrin beta-1 (Homo sapiens) + Integrin alpha-4 (Homo sapiens) (P05556 whole entry, looked up): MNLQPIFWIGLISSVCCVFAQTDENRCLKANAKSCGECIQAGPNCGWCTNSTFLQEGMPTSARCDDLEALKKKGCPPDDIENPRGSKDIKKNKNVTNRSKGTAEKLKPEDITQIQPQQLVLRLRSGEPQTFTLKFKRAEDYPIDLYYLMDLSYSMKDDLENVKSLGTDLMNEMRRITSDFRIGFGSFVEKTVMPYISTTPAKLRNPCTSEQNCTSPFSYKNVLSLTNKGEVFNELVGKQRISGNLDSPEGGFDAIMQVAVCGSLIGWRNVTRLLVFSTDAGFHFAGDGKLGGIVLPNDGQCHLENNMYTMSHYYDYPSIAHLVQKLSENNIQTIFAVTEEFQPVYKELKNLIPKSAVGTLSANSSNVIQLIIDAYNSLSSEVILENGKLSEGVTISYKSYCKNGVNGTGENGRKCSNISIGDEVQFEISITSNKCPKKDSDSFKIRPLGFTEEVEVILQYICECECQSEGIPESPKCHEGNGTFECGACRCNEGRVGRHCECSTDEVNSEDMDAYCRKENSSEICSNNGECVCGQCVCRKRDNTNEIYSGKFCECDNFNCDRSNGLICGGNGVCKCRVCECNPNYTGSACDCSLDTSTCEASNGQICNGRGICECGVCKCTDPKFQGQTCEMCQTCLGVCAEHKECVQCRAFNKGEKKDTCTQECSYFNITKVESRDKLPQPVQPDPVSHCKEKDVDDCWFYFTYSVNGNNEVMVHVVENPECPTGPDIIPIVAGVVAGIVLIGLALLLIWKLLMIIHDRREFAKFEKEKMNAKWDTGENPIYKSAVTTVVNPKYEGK
# Chain of Integrin beta-1 (Homo sapiens) + Integrin alpha-4 (Homo sapiens) (P13612 whole entry, looked up): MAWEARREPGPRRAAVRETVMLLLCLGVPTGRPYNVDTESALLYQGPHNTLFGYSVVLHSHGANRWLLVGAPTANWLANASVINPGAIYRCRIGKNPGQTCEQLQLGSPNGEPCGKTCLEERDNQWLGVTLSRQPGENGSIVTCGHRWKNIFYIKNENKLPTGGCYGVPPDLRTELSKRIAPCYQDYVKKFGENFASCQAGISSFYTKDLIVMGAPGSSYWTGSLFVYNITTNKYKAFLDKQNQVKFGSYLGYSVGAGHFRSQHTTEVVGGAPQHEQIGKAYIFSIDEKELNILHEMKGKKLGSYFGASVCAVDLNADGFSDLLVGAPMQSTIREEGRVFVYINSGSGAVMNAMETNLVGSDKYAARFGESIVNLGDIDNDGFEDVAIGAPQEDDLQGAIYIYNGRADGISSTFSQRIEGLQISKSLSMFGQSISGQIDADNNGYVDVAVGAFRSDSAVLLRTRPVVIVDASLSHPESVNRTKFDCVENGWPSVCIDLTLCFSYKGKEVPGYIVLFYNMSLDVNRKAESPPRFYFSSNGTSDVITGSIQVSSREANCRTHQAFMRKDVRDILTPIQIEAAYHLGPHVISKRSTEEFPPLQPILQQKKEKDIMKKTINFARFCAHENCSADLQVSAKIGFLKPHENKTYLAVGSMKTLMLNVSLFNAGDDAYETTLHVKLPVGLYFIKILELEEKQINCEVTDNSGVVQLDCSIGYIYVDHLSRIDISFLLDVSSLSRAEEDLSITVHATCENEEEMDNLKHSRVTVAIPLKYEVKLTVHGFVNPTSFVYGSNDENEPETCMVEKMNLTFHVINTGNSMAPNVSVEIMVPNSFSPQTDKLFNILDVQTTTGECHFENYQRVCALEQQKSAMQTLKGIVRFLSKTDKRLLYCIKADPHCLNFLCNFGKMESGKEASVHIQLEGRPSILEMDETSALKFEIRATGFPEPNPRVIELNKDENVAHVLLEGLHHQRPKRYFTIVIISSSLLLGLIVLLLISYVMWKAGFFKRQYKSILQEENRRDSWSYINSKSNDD
# Chain of Beta-adrenergic receptor kinase 1 (Homo sapiens) (P25098 whole entry, looked up): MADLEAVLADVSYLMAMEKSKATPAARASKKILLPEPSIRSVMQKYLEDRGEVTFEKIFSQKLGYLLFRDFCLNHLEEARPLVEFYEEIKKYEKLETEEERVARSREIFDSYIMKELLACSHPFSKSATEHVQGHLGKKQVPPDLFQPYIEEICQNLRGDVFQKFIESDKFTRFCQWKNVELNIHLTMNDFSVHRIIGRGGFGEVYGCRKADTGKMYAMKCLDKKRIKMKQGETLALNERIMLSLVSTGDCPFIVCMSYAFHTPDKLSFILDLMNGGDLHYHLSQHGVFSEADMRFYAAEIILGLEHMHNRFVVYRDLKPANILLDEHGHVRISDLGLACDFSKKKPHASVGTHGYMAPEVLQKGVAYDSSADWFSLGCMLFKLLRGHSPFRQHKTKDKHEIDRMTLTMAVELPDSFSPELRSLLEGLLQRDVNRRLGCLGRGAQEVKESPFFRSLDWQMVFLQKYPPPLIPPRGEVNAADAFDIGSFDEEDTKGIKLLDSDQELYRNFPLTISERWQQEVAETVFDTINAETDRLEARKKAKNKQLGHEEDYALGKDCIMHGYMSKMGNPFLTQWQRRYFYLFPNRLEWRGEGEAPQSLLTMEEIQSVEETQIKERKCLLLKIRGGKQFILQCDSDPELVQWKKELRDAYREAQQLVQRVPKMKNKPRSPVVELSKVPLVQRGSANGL
# Chain of AP-2 complex subunit beta (Homo sapiens) (P63010 whole entry, looked up, the tested form may be a part, one chain of several): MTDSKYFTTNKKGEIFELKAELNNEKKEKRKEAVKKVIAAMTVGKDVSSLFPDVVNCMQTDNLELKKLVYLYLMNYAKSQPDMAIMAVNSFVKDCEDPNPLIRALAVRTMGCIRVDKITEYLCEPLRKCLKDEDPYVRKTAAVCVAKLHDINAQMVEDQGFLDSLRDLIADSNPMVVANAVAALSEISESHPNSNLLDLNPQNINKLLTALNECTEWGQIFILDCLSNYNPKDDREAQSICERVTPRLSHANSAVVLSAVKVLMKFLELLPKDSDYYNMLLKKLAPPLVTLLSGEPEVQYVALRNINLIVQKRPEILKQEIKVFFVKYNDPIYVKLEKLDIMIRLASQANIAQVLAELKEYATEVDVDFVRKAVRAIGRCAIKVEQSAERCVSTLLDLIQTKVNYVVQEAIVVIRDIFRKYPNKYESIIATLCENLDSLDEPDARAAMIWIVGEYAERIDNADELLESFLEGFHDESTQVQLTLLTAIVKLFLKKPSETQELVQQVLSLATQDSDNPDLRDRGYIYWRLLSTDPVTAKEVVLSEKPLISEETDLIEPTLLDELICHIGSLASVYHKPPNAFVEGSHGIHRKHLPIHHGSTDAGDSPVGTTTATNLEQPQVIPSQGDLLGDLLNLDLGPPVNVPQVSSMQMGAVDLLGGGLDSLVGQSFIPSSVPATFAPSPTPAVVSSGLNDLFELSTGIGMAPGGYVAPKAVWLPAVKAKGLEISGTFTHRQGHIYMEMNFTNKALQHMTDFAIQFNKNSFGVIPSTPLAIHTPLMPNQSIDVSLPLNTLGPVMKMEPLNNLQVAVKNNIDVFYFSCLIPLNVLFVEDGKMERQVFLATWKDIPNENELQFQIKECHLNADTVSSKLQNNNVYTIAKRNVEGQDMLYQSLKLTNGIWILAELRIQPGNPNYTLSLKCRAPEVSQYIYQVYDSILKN
SMILES,percent of DMSO control GFP [1],GFP response vs DMSO [2],percent response of DMSO control [3],GFP response vs DMSO [4],"GFP response, % of DMSO [5]",double positive events [6],vesicle binding response [6],inhibition [7],superoxide response (% of plate) [8],aptamer binding inhibition [9],response [10],inhibition [11],response [12],binding (% of control) [13],efflux inhibition (fraction of control) [14],inhibition [15],differentiation response [16]
COC(=O)C1=C(C)N(Cc2ccco2)C(=O)/C1=C\c1ccc([N+](=O)[O-])cc1,102% (inactive),103% (inactive),97.8% (inactive),95.3% (inactive),96.2% (inactive),66.2%,232% (inactive),-274% (inactive),112% (inactive),-4% (inactive),15.1% (inactive),43.9% (inactive),-6.06% (inactive),205% (inactive),0.18 (inactive),-55% (inactive),42.3% (inactive)
COc1ccc(NC(=O)CC2C(=O)N(C)C(=S)N2Cc2ccncc2)cc1 (stereo unspecified),88% (inactive),123% (inactive),97.9% (inactive),75.4% (inactive),88.2% (inactive),54.8%,194% (inactive),5.49% (inactive),105% (inactive),0% (inactive),-1.13% (inactive),0.05% (inactive),-1.16% (inactive),100% (inactive),0.01 (inactive),8% (inactive),1.64% (inactive)
COc1cc(/C=C/C(=O)O)cc(S(=O)(=O)NCCCO)c1OC,97.3% (inactive),98.5% (inactive),91% (inactive),116% (inactive),105% (inactive),59.6%,157% (inactive),6.4% (inactive),95.1% (inactive),5% (inactive),8.94% (inactive),-5.7% (inactive),-0.12% (inactive),96.6% (inactive),-0.13 (inactive),5% (inactive),-15.2% (inactive)
COc1cc(C=NCC2OCCc3ccccc32)cc(OC)c1 (stereo unspecified),99% (inactive),105% (inactive),95.8% (inactive),117% (inactive),100% (inactive),57.8%,136% (inactive),-1.79% (inactive),101% (inactive),4% (inactive),4.4% (inactive),17.8% (inactive),1.44% (inactive),103% (inactive),-0.46 (inactive),-47% (inactive),-7.2% (inactive)
COC(=O)c1ccc(OCCCCN2CC(C)OC(C)C2)cc1 (stereo unspecified),104% (inactive),99.7% (inactive),105% (inactive),95.9% (inactive),102% (inactive),63.1%,228% (inactive),-3.77% (inactive),106% (inactive),0% (inactive),2.87% (inactive),-5.73% (inactive),2.09% (inactive),98.3% (inactive),0.39 (inactive),5% (inactive),-11.9% (inactive)
CC(=O)N1CCn2c3c(c4cc(C)ccc42)CCCC31 (stereo unspecified),99.7% (inactive),102% (inactive),98.3% (inactive),123% (inactive),111% (inactive),62%,208% (inactive),0.59% (inactive),122% (inactive),0% (inactive),14.2% (inactive),61.1% (active),4.65% (inactive),110% (inactive),0.38 (inactive),-1% (inactive),-4% (inactive)
O=C(CN1C(=O)C2CCc3[nH]c4ccccc4c3C2C1=O)N1CCCC1 (stereo unspecified),89.1% (inactive),121% (inactive),106% (inactive),78.1% (inactive),87.3% (inactive),48%,72.2% (active),22.9% (inactive),95.1% (inactive),3% (inactive),-15.3% (inactive),-3.8% (inactive),-4.07% (inactive),103% (inactive),0.09 (inactive),9% (inactive),4.91% (inactive)
COCCCN1C(=O)/C(=C\c2cccs2)C(C(=O)OC)=C1C,99.9% (inactive),106% (inactive),92.9% (inactive),120% (inactive),99.4% (inactive),57.8%,4220% (inactive),6.4% (inactive),113% (inactive),2% (inactive),-6.32% (inactive),-12% (inactive),10.8% (inactive),102% (inactive),-0.06 (inactive),5% (inactive),-20% (inactive)
Cn1c(=O)c2nc3ccccc3nc2n(C)c1=O,94.6% (inactive),103% (inactive),93.9% (inactive),112% (inactive),94.3% (inactive),61.5%,198% (inactive),2.3% (inactive),99.2% (inactive),0% (inactive),-7.58% (inactive),-11.6% (inactive),2.81% (inactive),101% (inactive),-0.1 (inactive),2% (inactive),-12% (inactive)
NC(N)=NC(N)=Nc1ccc2ccccc2c1,102% (inactive),97.4% (inactive),104% (inactive),85.4% (inactive),95.8% (inactive),58.7%,183% (inactive),3.67% (inactive),106% (inactive),1% (inactive),18% (inactive),16% (inactive),-3.32% (inactive),97.8% (inactive),-0.21 (inactive),-3% (inactive),-0.8% (inactive)
CO[C@H]1C=CO[C@@]2(C)Oc3c(C)c(O)c4c(O)c(c(C=NN5CCN(C)CC5)c(O)c4c3C2=O)NC(=O)C(C)=CC=C[C@H](C)[C@H](O)[C@@H](C)[C@@H](O)[C@@H](C)[C@H](OC(C)=O)[C@@H]1C,93.3% (inactive),127% (inactive),93.9% (inactive),78.7% (inactive),98.2% (inactive),64.9%,575% (inactive),-46.9% (inactive),105% (inactive),3% (inactive),9.39% (inactive),-2.48% (inactive),-1.49% (inactive),99.2% (inactive),0.01 (inactive),12% (inactive),2.46% (inactive)
CCN(CCCCOC(=O)c1ccc(OC)c(OC)c1)C(C)Cc1ccc(OC)cc1 (stereo unspecified),102% (inactive),99.6% (inactive),102% (inactive),104% (inactive),117% (inactive),62.7%,194% (inactive),22.7% (inactive),103% (inactive),4% (inactive),-26.8% (inactive),3.32% (inactive),0.12% (inactive),103% (inactive),-0.09 (inactive),6% (inactive),-5.97% (inactive)
c1coc(-c2nnc3n2C2(CCCC2)Cc2ccccc2-3)c1,94.2% (inactive),114% (inactive),97.9% (inactive),82.5% (inactive),91.5% (inactive),73.1%,279% (inactive),25.9% (inactive),91.6% (inactive),4% (inactive),-2% (inactive),-13.2% (inactive),0.46% (inactive),109% (inactive),-0.6 (inactive),14% (inactive),3.28% (inactive)
CC(=O)C1=C(Nc2ccc(C)cc2)CC(C)(O)C(C(C)=O)C1c1ccco1 (stereo unspecified),105% (inactive),104% (inactive),93.1% (inactive),96.6% (inactive),97.2% (inactive),66.9%,223% (inactive),-9.79% (inactive),103% (inactive),5% (inactive),0.66% (inactive),36.9% (inactive),-0.29% (inactive),105% (inactive),0.3 (inactive),-19% (inactive),14.9% (inactive)
CN1CCN(CCCN2c3ccccc3Sc3ccc(Cl)cc32)CC1,99.3% (inactive),102% (inactive),97% (inactive),113% (inactive),120% (inactive),61.4%,179% (inactive),63.6% (active),70.1% (inactive),0% (inactive),-15% (inactive),0.77% (inactive),1.39% (inactive),106% (inactive),-0.17 (inactive),7% (inactive),3.88% (inactive)
CCc1nc(N)nc(N)c1-c1ccc(Cl)cc1,92.2% (inactive),112% (inactive),102% (inactive),70.4% (inactive),101% (inactive),65.6%,209% (inactive),5.49% (inactive),87.5% (inactive),0% (inactive),-2.3% (inactive),1.62% (inactive),1.08% (inactive),137% (inactive),0.23 (inactive),10% (inactive),-3.28% (inactive)
C=CC1=C(C(=O)O)N2C(=O)C(NC(=O)Cc3ccccc3)C2SC1 (stereo unspecified),101% (inactive),103% (inactive),105% (inactive),82.8% (inactive),100% (inactive),62%,134% (inactive),13.2% (inactive),96.1% (inactive),86% (active),0.41% (inactive),15.3% (inactive),1.11% (inactive),101% (inactive),0.01 (inactive),7% (inactive),-31.2% (inactive)
C[C@]12CCC3C(CC=C4C[C@@H](O)CC[C@@]43C)C1CCC2[C@]1(C)CCC(=O)O1 (stereo partly specified),102% (inactive),97.4% (inactive),109% (inactive),84.6% (inactive),95.7% (inactive),57%,164% (inactive),0.94% (inactive),100% (inactive),4% (inactive),1.67% (inactive),-4.51% (inactive),-0.48% (inactive),103% (inactive),0.48 (active),9% (inactive),-15.2% (inactive)
